Efflux pump inh: inhibitors of Candida efflux pumps in yeast, primary screen, S. cerevisiae, Nile Red, multiplex | inhibition, % at 10 µM | AID 485275, 2010 | actives 0.44% (n = 330,000) | S. cerevisiae Candida pump triplex;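 active = plate passing quality check with inhibition over a set limit, or well fluorescence over plate mean plus 4 SD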;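 note: Nile Red retained in pooled yeast measured as flow cytometry median fluorescence; 0% = buffer negative control and 100% = Enniatin B positive control; higher means more Nile Red kept so more efflux inhibition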
SUMO Mot1 rescue: yeast Mot1-301 growth rescue at high temperature, primary screen, SUMOylation pathway inhibitor project, S. cerevisiae, ATP luminescence, 38.5C. growth rescue, % at 18.8 µM. actives 1% (n = 320,000). S. cerevisiae Mot1-301 growth rescue; percent above DMSO median, 100 means doubled;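 active = every valid replicate shows activation above 250% relative to neutral control wells; inactive = the rest, any valid replicate at or below 250%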;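 note: OY570 slx delta 5 strain wells were the positive control but not used for scaling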
sPLA2-III inh: human group III sPLA2 inhibitors, primary screen, biochemical, QFRET, BODIPY PC-A2 liposome substrate | inhibition, % at 12.2 µM | QFRET BODIPY PC-A2 liposome hydrolysis, fluorescence | AID 743126, 2013 | actives 0.56% (n = 370,000);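 active = inhibition above mean plus 3 SD of compounds lying within the high and low control bounds, cut at about 19% in these data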;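 note: 0% = median of test compound wells and 100% = no enzyme DMSO wells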
Target sequence (Q9NZ20 whole entry, looked up): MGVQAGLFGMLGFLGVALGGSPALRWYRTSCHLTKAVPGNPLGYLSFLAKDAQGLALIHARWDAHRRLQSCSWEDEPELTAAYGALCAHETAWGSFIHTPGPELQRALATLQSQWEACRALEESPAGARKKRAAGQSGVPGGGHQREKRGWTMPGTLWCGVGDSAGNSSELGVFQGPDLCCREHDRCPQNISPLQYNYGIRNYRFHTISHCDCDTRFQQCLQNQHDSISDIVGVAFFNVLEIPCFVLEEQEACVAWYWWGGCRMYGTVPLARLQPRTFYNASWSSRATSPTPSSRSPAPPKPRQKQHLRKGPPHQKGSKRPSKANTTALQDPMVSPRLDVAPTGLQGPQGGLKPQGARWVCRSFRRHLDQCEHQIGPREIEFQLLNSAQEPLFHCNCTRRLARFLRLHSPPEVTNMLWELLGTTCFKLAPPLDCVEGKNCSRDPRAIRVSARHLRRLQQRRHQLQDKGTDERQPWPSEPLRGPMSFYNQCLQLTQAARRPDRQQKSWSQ
SKN-1 block: suppressors of acrylamide-induced Pgst-4::GFP reporter in worms, primary screen, SKN-1 inhibitor project, whole organism, uHTS, GFP/RFP fluorescence ratio, strain VP596. actives 0.49% (n = 360,000). inhibition, % at 21.8 µM. C. elegans VP596 Pgst-4::GFP/RFP ratio, 24 h;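 active = interference check ratio from 0.5 to 1.5 plus GFP to RFP signal ratio inhibition reaching or exceeding a fixed threshold, cut at about 30% in these data, passing the limit was not always enough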
hGIII sPLA2 conf: human group III sPLA2 inhibitors, confirmation, biochemical, QFRET, triplicate; shares compounds with sPLA2-III inh; recombinant hGIII-sPLA2, BODIPY PC-A2 QFRET fluorescence; inhibition, % at 12.2 µM; actives 34% (n = 2,000); AID 743280, 2014;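 active = mean inhibition across triplicates above the hit cutoff set in the earlier primary screen, cut at about 19% in these data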;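 note: 0% = enzyme with DMSO and 100% = DMSO wells lacking enzyme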
535nm interf: 535nm fluorescence optical interference, confirmation, artefact control for HGIII-sPLA2 inhibitor project, biochemical, QFRET; shares compounds with sPLA2-III inh; BODIPY FL product fluorescence interference; inhibition, % at 12.2 µM; actives 8.5% (n = 2,000);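 active = average inhibition above the solvent-only control mean plus 3 SD, cut at about 6% in these data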;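 note: 0% = DMSO with substrate plus product and 100% = DMSO with substrate alone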
535nm interf DR: 535nm fluorescence optical interference, dose response, artefact control for HGIII-sPLA2 inhibitor project, biochemical, QFRET; shares compounds with sPLA2-III inh; IC50, µM; BODIPY FL product fluorescence interference, cell-free; AID 743455, 2014; 240 tested, under 10 active;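 active = IC50 at or below 10 µM; inactive = IC50 above 10 µM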
Starred values were filed as active, the others as inactive; / = not tested or not shown; ! = not confirmed by another sample. Shown are actives, neighbours in structure and some others; about 2.2% of the full set was active somewhere.

SMILES	Efflux pump inh	SUMO Mot1 rescue	sPLA2-III inh	SKN-1 block	hGIII sPLA2 conf	535nm interf	others
S=c1[nH]nc(-c2ccccc2)n1/N=C/C=C/c1ccco1	-0.2	1.0	17.4	2.4	/	/
COc1cc(C(=O)Nc2cccc(-c3nc4cc(C)ccc4o3)c2)cc(OC)c1OC	-0.3	4.5	19.3*	7.4	-16.6	-23.9
COc1cc(C)c(C(=O)CSc2nnc(CNC(=O)c3ccco3)n2C)cc1C	-0.1	-7.3	8.2	2.6	/	/
Cc1ccc2cc(C#N)c(SCC(=O)N3CCCc4ccccc43)nc2c1C	0.3	4.9	19.6*	-1.8	-2.7	-4.3
CC(=O)NC(c1ccc(Cl)cc1)c1ccc2cccnc2c1O (configuration not stated)	/	/	8.2	4.8	/	/
CSCCC(NC(=O)COc1ccccc1)C(=O)N(C)CC(=O)Nc1c(C)cccc1C (configuration not stated)	0.0	3.0	20.7*	5.3	0.5	-17.2
O=C(NC(=S)NC1CCC(O)CC1)c1ccco1 (configuration not stated)	0.2	1.8	19.7*	-9.1	1.5	-4.5
CN(C)C(CNC(=O)c1ccc(C2SCCS2)cc1)c1ccccc1 (configuration not stated)	-0.1	-11.0	0.8	1.3	/	/
COc1ccc(C(=O)NC(=S)NNC(=O)c2ccc(NC(=O)C(C)C)cc2)cc1	0.5	-23.7	25.9*	-16.5	27.0*	-5.2
CNC(=S)NNC(=O)Cc1ccc(O)cc1	0.0	-8.4	25.8*	-18.2	5.6	-2.9
COc1ccc(NCc2ccc([N+](=O)[O-])s2)c(OC)c1	0.1	198.8	24.8*	2.3	13.0	3.2
Cc1ccc(C(=O)N2CC(=O)NC(=O)C2)cc1	-0.1	-5.8	4.8	16.6	/	/
CCCCC(=O)Nc1ccc(C(=O)NNC(=S)NC(=O)c2ccccc2[N+](=O)[O-])cc1	0.0	-5.4	23.3*	5.2	20.9*	-3.8
O=C(c1csc(Nc2ccccc2Cl)n1)N1CCCC1	-0.2	-19.0	-0.2	5.8	/	/
O=C(COc1ccc(F)c(Cl)c1)N[C@H]1CCCN(CC2CC2)C1	/	/	-3.4	/	/	/
COC(=O)c1c(NC(=S)Nc2cc(OC)c(Cl)cc2OC)sc2c1CCCCC2	-0.3	3.3	25.2*	8.3	26.4*	11.3*
Cc1ccc(OCCCN2C(=O)C(=O)c3cccc(C)c32)cc1	0.2	-12.9	25.9*	12.1	26.0*	-2.9
O=C(NNC(=O)C1CCN(S(=O)(=O)c2ccc(Cl)cc2)CC1)c1ccccc1O	0.0	25.3	20.6*	-0.1	3.7	-5.1
CC1(C(=O)O)COC(c2ccc(Cl)cc2)OC1 (configuration not stated)	0.0	-0.3	2.2	1.1	/	/
CCC(=O)NC(=S)Nc1ccc(OC)cc1OC	0.2	-0.4	21.2*	-0.6	0.3	-6.7
Cc1cc(C)nc(Sc2ccc([N+](=O)[O-])cc2[N+](=O)[O-])n1	-0.2	-26.7	20.3*	4.3	3.4	-0.6
Cc1cc(C)cc(NC(=S)N(Cc2cccc(Br)c2)CC2CCC(C(=O)O)CC2)c1 (configuration not stated)	-0.1	/	3.1	5.2	/	/
CCOc1ccc2c(c1)-c1c(ssc1=S)C(C)(C)N2C(=O)CSC1=NCCS1	0.2	5.7	36.3*	12.6	20.2*	-7.9
O=S(=O)(/N=C(/Nc1cc(N2CCOCC2)ncn1)c1ccc(F)cc1)c1ccccc1	0.3	-1.9	19.6*!	14.9	3.7	-5.7
CCN(CC)S(=O)(=O)c1ccc(NC(=O)COC(=O)CCc2cc(OC)c(OC)c(OC)c2)cc1	-0.3	3.5	-30.4	-4.6	/	/
SMILES	Efflux pump inh	SUMO Mot1 rescue	sPLA2-III inh	SKN-1 block	hGIII sPLA2 conf	535nm interf	others
COc1ccc(NC(=S)NCc2ccc3c(c2)cc(C)n3C)cc1	0.7	0.7	22.4*	21.3	2.4	-1.7
O=C(Nc1cc2c(ccc3ccccc32)oc1=O)C1CCCCC1	0.0	1.9	23.1*	-0.2	-3.0	-4.4
O=C1COc2ccc(S(=O)(=O)CCC(=O)NC3CCCCC3)cc2N1	0.4	15.4	2.8	-3.9	/	/
c1ccc(N2CCN(c3ccccc3)C2c2cccnc2)cc1	0.1	25.4	24.1*	-2.9	3.9	-12.0
O=C(O)c1cc(S(=O)(=O)N2CCCCCC2)ccc1Cl	0.1	55.5	0.6	4.2	/	/
COc1ccc(C(=O)NNC(=S)NC(=O)c2ccco2)cc1	0.0	2.1	20.0*	4.4	24.2*	0.5
Cc1c(Cl)c(C(=O)NNC(=S)NCc2ccco2)nn1C	0.0	/	35.1*	-0.7	41.2*	-2.0	535nm interf DR=>122
Oc1ccc(/C=C/c2ccccc2F)c2cccnc12	/	/	27.5*	/	5.7	9.6*
C[C@@H]1CN(c2ccc(N3CCNC[C@H]3C)cc2C#N)CCN1Cc1ccccc1	/	/	2.7	/	/	/
Cc1ccccc1NC(=S)NC(=O)c1cncc(Br)c1	0.1	14.0	22.9*	4.1	7.0	1.8
Cn1c(SCC(=O)NC2CCS(=O)(=O)C2)nc2ccccc21 (configuration not stated)	0.1	-3.4	13.8	0.4	/	/
O=S(=O)(c1ccc(-c2n[nH]c(=S)o2)cc1)N1CCCC1	-0.2	5.0	21.2*	-5.5	18.4	-3.2
Cc1ccccc1NC(=S)c1nc2ccccc2[nH]1	0.7	15.7	44.6*	0.1	31.4*	2.8	535nm interf DR=>122
O=C(OCc1ccccc1)N1CCCC2CC1c1ccccc12 (configuration not stated)	/	/	2.4	-5.5	/	/
N=C(N)SCc1nc2ccccn2c1Br	-0.1	11.5	29.7*	-5.4	5.0	-4.4
COc1ccccc1CNC(=O)C1Cc2cc(S(=O)(=O)N3CCCCC3)ccc2N1C(C)=O (configuration not stated)	0.3	20.2	-1.6	1.5	/	/
